# From PubChem
# VP16 counter: Gal4-VP16 reporter inhibition counter-screen. Drosophila S2 Gal4-VP16 UAS-luciferase, luminescence, 20 h. actives 3.5% (n = 310,000). Potency, µM (titrated, usually from 53.6 µM), without a hit: at the top dose activity, negative = inhibition, actives largely listed as inhibitors;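 further: Gal4-VP16 expression switched on by copper sulfate through the metallothionein promoter; potency means the concentration at half of the fitted maximal effect; on the % scale 0 is the no-effect control and ±100 the full control effect; nearly all actives have a fitted effect of over 50% in size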
# Six1-Eya2 inh: blocks human Six1 binding to Eya2; actives 0.56% (n = 360,000); Q15475+O00167; AlphaScreen GST-Six1/His-Eya2 binding, biochemical; stronger effect = lower value; activity change, % (no concentration beside the values); in the data active means activity change below about -65%; inconclusive means mostly about -30% to -63%; further: on the % scale 0 is the no-effect control and ±100 the full control effect
# Target sequence (O00167 whole entry, looked up): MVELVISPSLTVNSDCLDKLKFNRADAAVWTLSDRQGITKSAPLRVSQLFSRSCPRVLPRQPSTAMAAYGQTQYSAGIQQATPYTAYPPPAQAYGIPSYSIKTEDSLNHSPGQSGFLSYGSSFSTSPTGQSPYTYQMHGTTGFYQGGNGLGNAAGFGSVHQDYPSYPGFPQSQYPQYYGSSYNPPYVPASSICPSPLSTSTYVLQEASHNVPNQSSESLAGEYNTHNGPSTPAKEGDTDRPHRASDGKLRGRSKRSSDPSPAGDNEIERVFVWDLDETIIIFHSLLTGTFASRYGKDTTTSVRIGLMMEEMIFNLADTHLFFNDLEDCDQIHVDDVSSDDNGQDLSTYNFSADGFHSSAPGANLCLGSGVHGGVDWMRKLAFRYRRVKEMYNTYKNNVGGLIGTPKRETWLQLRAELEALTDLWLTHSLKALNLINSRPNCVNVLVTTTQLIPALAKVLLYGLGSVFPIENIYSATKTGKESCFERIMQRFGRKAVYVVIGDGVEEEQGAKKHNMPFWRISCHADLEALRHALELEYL
# Target sequence (Q15475 whole entry, looked up): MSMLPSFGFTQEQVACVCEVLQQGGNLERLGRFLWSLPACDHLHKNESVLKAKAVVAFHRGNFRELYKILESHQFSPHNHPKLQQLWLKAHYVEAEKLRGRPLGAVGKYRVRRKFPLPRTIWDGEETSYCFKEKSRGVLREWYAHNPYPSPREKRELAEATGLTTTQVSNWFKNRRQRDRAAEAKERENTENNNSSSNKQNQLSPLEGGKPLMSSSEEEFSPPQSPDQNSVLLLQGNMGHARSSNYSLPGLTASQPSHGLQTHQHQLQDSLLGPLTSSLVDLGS
#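 Compounds are tested against tagged Six1 and Eya2 proteins bridged by glutathione donor and nickel acceptor beads; after a one-hour incubation at 37 °C without light, AlphaScreen emission is recorded.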
# CtBP-E1A inh: blocks the CtBP interaction with E1A; AlphaScreen GST-E1A/His-CtBP binding, 1536-well; stronger effect = lower value; activity change, % (concentration not given with the values); actives 0.49% (n = 340,000); in the data active means activity change below about -65%; inconclusive means mostly about -30% to -63%; further: on the % scale 0 is the no-effect control and ±100 the full control effect
#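 Steps: dispense buffer (Tris pH 8.0, NaCl 300 mM, TCEP 1 mM, BSA, Tween 20); add 5X protein mix (GST-E1A, His-CtBP, 125 nM each); pin 23 nL compound; 2 h at 37 °C, dark; add 5X beads (50 ug/mL); 1 h; read.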
# p53 reactivator: re-activators of mutant p53; H1299 p53-A138V BP100-luciferase reporter, luminescence, 24 h; Potency, µM (series often up to 92.2 µM), inactives show at the highest dose activity change, positive = activation, most hits filed as activators; actives 0.063% (n = 320,000); further: potency means the concentration at half of the fitted maximal effect; % of control where 0% means no effect; nearly all actives have a fitted effect of over 45% in size
#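 H1299 (p53-null), stable ts p53-A138V + BP100-Luc; 1000 cells/well, Opti-MEM/10% FBS; cpd 4 pt, 1:5; 24 h, 37 deg C, 5% CO2; detection reagent 10 min RT; luminescence.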
# RORg inh: blocks mouse ROR gamma transcriptional activity; P51450; Drosophila S2 Gal4-RORgamma UAS-luciferase reporter, 20 h; Potency, µM (series often up to 53.6 µM), for inactives: at the top dose activity change, negative = inhibition, most hits filed as inhibitors; actives 5.4% (n = 310,000); further: potency means the concentration at half of the fitted maximal effect; on the % scale 0 is the no-effect control and ±100 the full control effect; nearly all actives have a fitted effect of over 60% in size
#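 In this cell-based reporter format, copper sulfate (700 uM final) drives Gal4–ROR gamma fusion expression from a metallothionein promoter in Drosophila Schneider cells; compounds preincubated 1 hr, reporter read after 20 hr at ambient temperature.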
# Active calls of the source: *; ? = inconclusive; / = no result given; [ ] = dose if it differs, or a comment. A selection: hits, their analogues and other compounds. The true share with any hit is near 5.4%. Unless noted, the call rests on the fitted dose curve; in most records, active means well fitted curve in the direction sought with a large enough effect; inconclusive means small, poorly fitted or top-dose-only effect, or another doubt; inactive means no such curve, though single readings can be large; an effect the other way counts as inactive or inconclusive.
SMILES,VP16 counter,Six1-Eya2 inh,CtBP-E1A inh,p53 reactivator,RORg inh
Cc1ccc2nc(N/N=C/c3ccco3)cc(C)c2c1,?,-10.4,-14.7,13.8%,6.31µM*
COc1ccc(-c2csc(NC(=S)NC(=O)c3ccco3)n2)cc1Br,?,1.2,0.1,1.6%,7.94µM*
CCOc1ccc2[nH]c3c(NCCN(C)C)ncnc3c2c1,25.0%,/,/,-1.9%,5.0%
N#CC1=C(S)N(c2ccccc2)C(c2ccc(-c3ccc(Cl)c(Cl)c3)o2)NC1=O (configuration not stated),?,4.4,3.0,2.8%,10µM*
COc1cccc(N/C=C/C(=O)c2ccc(C)cc2)c1,?,5.1,/,4.5%,?
On1onc2c3cc(-c4ccccc4)nc3ccc21,10µM*,?,-27.3,?,7.94µM*
COc1cccc([C@@H]2Oc3ccc(OC)cc3C[C@H]2OC(=O)N[C@H](C)C2CCCCC2)c1,-1.6%,/,/,/,-12.3%
Cc1ccccc1CN1CCN(C2CCC2)CC1CCO (configuration not stated),-4.7%,-4.0,9.1,/,-0.4%
CCOC(=O)c1nc(NNC(=O)c2ccc([N+](=O)[O-])cc2)sc1C,6.31µM*,-20.4,-16.9,-27.8%,?
COc1cccc(/C=N/NC(=O)c2ccc(OCc3cccc(Br)c3)cc2)c1,-0.6%,-2.5,0.4,-1.0%,14.1µM*
CCCCOCCCNC(=O)C[C@@H]1C[C@@]2(C(=O)OC)CC(C)(C)CC=C2N(Cc2ccc3c(c2)OCO3)C1=O,/,-12.5,1.3,/,/
Cc1cccc(COc2ccc(S(=O)(=O)N3CCOCC3)cc2[N+](=O)[O-])c1,/,-17.3,-6.0,-0.5%,/
Cc1noc(C)c1C(=O)Nc1nnc(-c2ccccc2)s1,?,6.5,-1.8,?,11.2µM*
NC(=S)N/N=C/c1ccccc1OCc1cccc(Cl)c1,3.98µM*,-20.8,-11.7,-2.3%,0.794µM*
Fc1cc(F)cc(NC(=S)NN2CCOCC2)c1,7.4%[10 µM],10.2,7.5,5.0%,10µM*
COc1ccc(C(N)c2csc(Nc3ccc(C(=O)NCCCO)cn3)n2)cc1 (configuration not stated),/,-75.6*,-78.5*,/,/
CC(C)(C)N1C(=O)[C@@H]2[C@H]3C(=CC[C@H]2C1=O)C(=O)[C@H]1O[C@H]1[C@H]3O,?,/,/,/,1.41µM*
COc1cccc(-c2cc(C(=O)N3CCN(S(=O)(=O)c4ccccc4)CC3)[nH]n2)c1,1.6%,-1.8,0.0,8.0%,30.0%
Cc1ccc(NC(=S)NCCO)c(C)c1,4.2%,-1.8,2.0,-5.8%,-43.2%
Cn1c(C(C#N)C(=O)c2sc3ccccc3c2Cl)nc2ccccc21 (configuration not stated),4.47µM*,-28.7,0.0,4.2%,1.78µM*
Cc1cc(C)c(O)c(NC(=S)NC(=O)Cc2ccccc2)c1,5.62µM*,-4.3,-3.1,-3.6%,10µM*
Cc1cc(C)nc(Nc2n[nH]c(-c3ccccc3Br)n2)n1,?,7.7,-1.9,14.5%,14.1µM*
CC1CCN(c2nc(-c3cccnc3)nc3scc(-c4ccccc4)c23)CC1,?,1.0,-2.7,-10.1%,45.9%
O=C(Nc1ccccc1)c1cn2ccccc2n1,2.82µM*,3.4,0.4,-6.0%,?
COc1cccc(-c2cc(NCc3cccc(C)c3)ncn2)c1,16.9%,/,/,/,24.8%
CCCCNc1c([N+](=O)[O-])cc(C)cc1[N+](=O)[O-],5.0%,-66.9*,-24.9,-1.2%,14.0%
Fc1ccccc1-c1n[nH]c(=S)n1/N=C/c1c[nH]c2ccccc12,-2.5%,?,4.2,-1.5%,?
Cc1sc(N/N=C/c2ccco2)nc1-c1ccccc1,?,-4.8,/,?,11.2µM*
